From PubChem BioAssay AID1490 (National Center for Advancing Translational Sciences (NCATS), 2009)
Values joined by “and” are separate entries in the source; they are usually repeats but may differ in a detail not shown here. Equal values may be shown once. The campaign covered roughly 310,000 compounds. About 11,000 (3.5%) were called active. Roughly 4% stayed inconclusive and do not appear here. The sample as a whole holds a higher share of actives than the screen did. Unmarked numbers belong to inactive results. Calls follow the shape of the dose curve; as a rule, active = well fitted inhibition curve with a large enough effect; inconclusive = small, poorly fitted or top-dose-only effect, or another doubt; inactive = no such curve, though single readings can be large or run the other way.

target: 4'-phosphopantetheinyl transferase ffp (Bacillus subtilis) (UniProt Q9F4F7); assay: qHTS Assay for Inhibitors of Bacillus subtilis Sfp phosphopantetheinyl transferase (PPTase); settings: Biochemical Sfp PPTase activity;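 also: the enzyme is Sfp with the accession as filed and its product quenches rhodamine fluorescence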;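 as to largest response in the series, negative = inhibition: 0% = enzyme reaction without inhibitor and -100% = no enzyme wells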
Method in brief: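 Step 1, compound plus 15 nM Sfp-PPTase, 15 min, room temperature. Step 2, add rhodamine-CoA (5 uM) and BHQ-2-YbbR (12.5 uM). Step 3, read 525/598 nm fluorescence at 0 and 30 min.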
Potency is read from the fitted curve at half-maximal effect.

In order of falling largest response in the series, negative = inhibition:
1. COc1ccc(CC(=O)N/N=C/c2cc([N+](=O)[O-])cc(Br)c2O)cc1  23.5%
2. CCC1Sc2ccc(S(=O)(=O)CCC(=O)NCc3cccs3)cc2NC1=O (configuration not stated)  20.6%
3. Cc1ccccc1CNC(=O)CCC(=O)N1Cc2ccccc2Oc2ncccc21  19%
4. COc1cc(C2NC(=O)NC(c3ccccc3)=C2C(C)=O)c(Br)cc1OCC(N)=O (configuration not stated)  18.5%
5. Cc1ccccc1NC(=O)Cn1cc(C(=O)C2CC2)c2ccccc21  16.6%
6. O=C(Cn1nc([N+](=O)[O-])nc1Br)NC1CCCCC1  16.4%
7. COC(=O)C(NS(=O)(=O)c1ccc(F)cc1)c1ccccc1 (configuration not stated)  16.1%
8. Cc1ccc(C)c(N2CCN(C(=O)CCCn3c(=O)c4cccn4c4cccnc43)CC2)c1  14.7%
9. NNC(=O)c1nnn(-c2nonc2N)c1CN1CCCC1  14.1%
10. COc1ccc(Cl)cc1NC(=O)CCN1CCOCC1  13.9%
11. C[C@H]1Cc2c(COc3ccccc3)nc3c(c2CO1)CN(C(=O)Nc1cccc(C#N)c1)CC3  13.6%
12. CN(CC(=O)Nc1c(Cl)cccc1Cl)C(=O)c1ccncc1  13.1%
13. CCOc1cc(-c2noc(CCCC(=O)NC3CCCCC3)n2)ccc1OC  13%
14. CCOC(=O)N1CCN(S(=O)(=O)c2ccc(Br)cc2)CC1  12.6%
15. COc1ccc(C(=O)NC(C)Cn2nc(C)cc2C)cc1OC1CCN(C(C)=O)CC1 (configuration not stated)  12.4%
16. Cc1ccnc(N2CCCC(C(=O)NC3CC3)C2)n1 (configuration not stated)  12.1%
17. Cc1cc(C(F)(F)F)nn1-c1nc(-c2ccco2)cc(C(F)(F)F)n1  11.9%
18. COc1ccc(C(=O)Nc2c(Cl)cc(Cl)cc2C(=O)N2CCC(C)CC2)cc1  11.9%
19. O=C(Cc1c(Cl)cccc1Cl)NC1CC1  11.4%
20. COc1ccc(-n2ncc3c2CC(C)(C)CC3NC(=O)CCc2c(C)nn(C)c2C)cc1 (configuration not stated)  11.2%
21. COc1ccc(/C=C(\C#N)c2c[nH]c3ccccc23)cc1  10.3%
22. O=C(NCC(=O)N1CCC2(CC1)NCCc1[nH]cnc12)c1ccc(Br)cc1  9.84%
23. CSc1sc(C(=O)NC(=O)NCc2cccnc2)c(C)c1-c1ccon1  9.79%
24. CC(C)=CCCC(C)CN1CCC(n2nccc2NC(=O)c2ccccc2)CC1 (configuration not stated)  9.72%
25. CCOc1cc2[nH]c(=O)n(Cc3ccc(C(=O)NCCCN4CCCC4=O)cc3)c(=O)c2cc1OCC  9.7%
26. COc1ccc(N(CC(=O)Nc2cccc3ccccc23)S(C)(=O)=O)c(OC)c1  9.66%
27. CCN(CC(=O)NCCCN1CCOCC1)S(=O)(=O)c1cc(Cl)ccc1Cl  9.56%
28. COc1ccc(CCNC(=O)c2nnc(CS(=O)(=O)c3ccccc3)o2)cc1OC  9.29%
29. O=C(CSc1ncn[nH]1)NCc1ccc2c(c1)OCO2  9.23%
30. CC(C)(C)C(=O)NC(NC(=S)Nc1ccc(S(N)(=O)=O)cc1)C(Cl)(Cl)Cl (configuration not stated)  7.73%
31. Cc1ccnc(SCC(N)=O)n1  7.56%
32. CCOc1ccc(CN2CCN(CCCc3ccccc3)C(CCO)C2)cc1 (configuration not stated)  7.43%
33. CCCOc1ccc(CNC(=O)C2CCN(c3nn4c(=O)cc(C)nc4s3)CC2)cc1  7.3%
34. NS(=O)(=O)c1ccc(CCNC(=O)Nc2ccc(Cl)cc2)cc1  7.27%
35. CCc1ccc(NC(=O)C(=O)NNC(=O)c2cccs2)cc1  6.91%
36. NC(N)=N/N=C/c1ccc(Cl)c([N+](=O)[O-])c1  6.82%
37. Cc1ccc(NC(=S)Nc2ccc(F)cc2)cc1  5.93%
38. C/C(=N/NC(=O)c1ccn(C)n1)c1ccncc1  5.8%
39. CCc1ccc(OCC(O)CN2CCN(CCO)CC2)cc1 (configuration not stated)  5.76%
40. COc1ccc(CCNC(=O)CCCCCNC(=O)N2CCn3c2nc2ccccc23)cc1OC  4.84%
41. C/C(=N/NC(=O)c1ccncc1)c1ccc2c(c1)OCO2  4.66%
42. COc1cccc(NC(=O)CN(C)C(=O)c2ccccc2CCc2ccccc2)c1  4.61%
43. Cc1ccc(C(=O)N2CCC(n3nccc3NC(=O)Nc3cccc(F)c3)CC2)cn1  4.54%
44. COc1ccc(C)cc1N(CC(=O)NC(C)c1ccccc1)S(C)(=O)=O (configuration not stated)  4.53%
45. Cc1ccccc1-c1nnc(SCC(=O)NCc2ccc3c(c2)OCO3)n1C  4.47%
46. Cc1c(C(=O)N(C)CCc2cnn(C)c2)oc2c(F)cccc12  4.37%
47. CCNC(=O)N1CCCC(C(=O)c2ccc(-c3ccccc3)cc2)C1 (configuration not stated)  4.19%
48. COc1ccccc1NC(=O)CCN1CCN(c2ccc(Cl)cc2)CC1  3.28%
49. O=C(c1cccnc1)N1CCN(S(=O)(=O)c2cccs2)CC1  2.77%
50. Cc1csc(NC(=O)c2ccc(-c3ccc(Cl)cc3Cl)o2)n1  1.33%
51. Cc1cc(SCc2c(F)cccc2Cl)nc(=O)[nH]1  1.28%
52. CCn1c(SCc2cccc(C(=O)O)c2)nnc1-c1ccc(Cl)cc1  1.11%
53. COc1ccc(C(=O)O/N=C(\N)Cc2ccc(Cl)cc2Cl)cc1OC  0.628%
54. CCCn1cc(S(=O)(=O)c2ccc(C)cc2)c(=O)c2cc(OCC)ccc21  0.066%
55. Cc1csc(-c2nc3ccccc3n2C)n1  -0.542%
56. O=C(Nc1nnc(-c2ccccc2F)s1)c1ccccc1F  -1.78%
57. O=C(COc1ccc(Cl)cc1)NCCS(=O)(=O)N1CCN(c2ccc(F)cc2)CC1  -3.01%
58. NS(=O)(=O)c1ccc(CCNC(=O)CNC(=O)Cc2ccccc2)cc1  -3.07%
59. CCOc1ccc(C2C3=C(CCCC3=O)N(CC(=O)O)C3=C2C(=O)CCC3)cc1  -3.36%
60. O=C(CN1CCCCCC1)Nc1ccc(Br)cc1[N+](=O)[O-]  -3.46%
61. CCOc1cc2[nH]c(=S)n(CCN3CCCCC3C)c(=O)c2cc1OCC (configuration not stated)  -4.39%
62. Cc1ccc2c(c1)N(CC(=O)NCCc1ccc(Cl)cc1)C(=O)c1cccnc1O2  -4.46%
63. Cn1c(SCc2c(F)cccc2Cl)nnc1-c1cnccn1  -5.8%
64. CC(C)(C)c1cc(C(=O)NCc2cccnc2)ccn1  -7%
65. CCCCC[C@H](O)/C=C/[C@@H]1[C@@H](CC(=O)CCC(=O)O)[C@@H](O)C[C@H]1O  -8.37%
66. CNS(=O)(=O)c1ccc(NC(=O)Nc2ccc3c(c2)OCO3)cc1  -9.71%
67. Cc1cc(=O)[nH]c(N/N=C/c2c(C)nn(-c3ccccc3Cl)c2Cl)n1  -9.72%
68. CN(C)c1ccc(NC(=O)CN2C3CCCC2CC(NC(=O)c2ccccc2)C3)cc1 (configuration not stated)  -10%
69. NS(=O)(=O)c1ccc(NC(=S)NC(=O)c2cccc(Br)c2)cc1  -13.6%
70. CC(C)C(=O)Nc1ccc(C(=O)NNC(=O)c2cccs2)cc1  -14.7%
71. CCN(CC)c1ccc(/C=N/Nc2nc(C)cc(=O)[nH]2)cc1  -16.8%
72. CCc1ccc2c(c1)C(c1ccc([N+](=O)[O-])cc1)=NNC(c1ccccc1)=N2  -18%
73. COc1ccc(-c2csc(Cc3nc(O)cs3)n2)cc1  -23.9%
74. O=C(CSc1ccc(-c2ccc(F)cc2)nn1)Nc1ccc2c(c1)OCCO2  -25.1%
75. COc1ccc(NC(=O)CSc2ccc(-c3ccco3)nn2)c(OC)c1  -27.4%
76. COc1ccc(OC)c(Nc2nc(-c3ccc(O)c(O)c3)cs2)c1  -45.7%

For `CC(C)(C)C(=O)OCc1nc(-c2ccc(O)c(O)c2)cs1`, the Potency was 56.2 µM (active).
`Cn1c(-c2ccco2)nc2cc3ccccc3cc21` was tested, and the Potency was 56.2 µM (active).
For `Cc1ccnc(-n2sc3ccccc3c2=O)n1`, the Potency was 2.51 µM (active).
In the case of `NS(=O)(=O)c1ccc(NC(=S)Nc2ccc(Br)c(Cl)c2)cc1`, the Potency is reported as 56.2 µM (active).
With `NS(=O)(=O)c1ccc(CCNC(=S)Nc2ccc(S(N)(=O)=O)cc2)cc1` the Potency was 20 µM (active).
With `NS(=O)(=O)c1ccc(NC(=S)NNC(=O)c2cccs2)cc1` the Potency was 15.8 µM (active).
In the case of `CCOc1cc2[nH]c(=S)n(CCCN3CCCC3=O)c(=O)c2cc1OCC`, the Potency is reported as 56.2 µM (active).
In the case of `Cc1cc(=O)[nH]c(N/N=C/c2ccc3c(c2)OCCO3)n1`, the Potency is reported as 56.2 µM (active).
In the case of `COC(=O)CNC(c1ccccc1Cl)c1cc(Br)ccc1NC(=O)CCN1CCOCC1` (configuration not stated), the Potency is reported as 56.2 µM (active).
With `C/C(=N\NC(N)=S)c1ccncc1` the Potency was 79.4 µM (active).
For `O=S(=O)(NC(=S)Nc1ccccc1)c1ccc(F)cc1`, the Potency was 20 µM (active).
`Fc1cccc(Cl)c1CSc1ccc(-c2ccco2)nn1` was tested, and the Potency was 39.8 µM (active).
For `O=C(CSc1ccc(-c2ccco2)nn1)NCc1ccc2c(c1)OCO2`, the Potency was 50.1 µM (active).
For `O=C(CSc1ccc(-c2ccco2)nn1)Nc1cccc(F)c1`, the Potency was 15.8 µM (active).
For `CCc1ccc2c(c1)C1(NN=C(c3ccccc3)S1)C(=O)N2` (configuration not stated), the Potency was 8.91 µM (active).
With `Cc1ccc(-n2nc(-c3ccco3)cc2C(=O)NCc2cccnc2)cc1` the Potency was 10 µM (active).
`C=CS(=O)c1sc(Cl)c(N2CCOCC2)c1[N+](=O)[O-]` (configuration not stated) was tested, and the Potency was 10 µM (active).
In the case of `NC(N)=N/N=C/c1ccc(OCc2ccc(Cl)cc2Cl)cc1`, the Potency is reported as 31.6 µM (active).
`CC1CCN(C(=S)c2ccc(-c3ccc(Cl)cc3Cl)o2)CC1` was tested, and the Potency was 50.1 µM (active).

For `CCN1C(=NCCc2cccnc2)N[C@@H](c2ccccc2)C(C(=O)OC)=C1C`, the largest response in the series, negative = inhibition was 4.98% and 1.06%.
`OCCC(O)CO` (configuration not stated) was tested, and the largest response in the series, negative = inhibition was -2.96% and -0.468% and 9.51%.
